# Test results as given in PubChem BioAssay.
# Records with an inconclusive call do not appear. Calls of active or inactive are those of the source. Unless noted, cut-off not given; nearly all actives show AC50 up to about 23 µM.
# How the values were obtained:
# [1] = viability loss in pontine glioma line – cell-based, SU-DIPG-XIII, MIPE5.0, CellTiter-Glo, qHTS, dose response (AID 1347064); details: CellTiter-Glo ATP luminescence;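 on AC50: cells exposed to compound for 48 hours before the viability read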
# [2] = JHH-DIPG-1 glioma cell viability, MIPE5.0 library, CellTiter-Glo luminescence, qHTS (AID 1347067; cut-off not given, nearly all actives have AC50 up to about 26 µM;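 further: cells exposed to compound for 48 hours before readout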); details: JHH-DIPG-1 glioma viability, CellTiter-Glo ATP luminescence
# [3] = growth inhibition of DIPG cells – cell-based, MIPE5.0 library, qHTS (AID 1347068; cut-off not given, nearly all actives have IC50 up to about 30 µM); details: SU-DIPG-XXV viability
# [4] = growth inhibition of DIPG cells – cell-based, MIPE4.0 library, CellTiter-Glo luminescence, qHTS (AID 1347066; cut-off not given, nearly all actives have AC50 up to about 30 µM;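 further: cells exposed to compound for 48 hours before readout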); details: SU-DIPG-VI viability, CellTiter-Glo ATP luminescence
# [5] = viability loss in pontine glioma line – cell-based, SU-DIPG-XXV, MIPE5.0, CellTiter-Glo, qHTS, dose response (AID 1347065; cut-off not given, nearly all actives have AC50 up to about 26 µM;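 further: cells exposed to compound for 48 hours before ATP readout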); details: CellTiter-Glo ATP luminescence
# [6] = compounds altering HSF1 focus formation in cells – imaging, Selleck Cancer Library (AID 1347162; in the data active means plate-normalised HSF1 focus index below about 0.46); details: human cells, HSF1 nuclear foci imaging, at 10 µM; SSMD: measured here: HSF1 foci SSMD mean; cell count: measured here: cell number; plate-normalised HSF1 focus index: stronger effect = lower value
smiles,measurement,setting,value
C=C1[C@H](OC(=O)/C=C(\C)CC)C[C@@H](C(C)C)[C@@H]2[C@H]([C@@H](C)OC(C)=O)C(=O)C[C@@H]12,AC50,[1],18.6 µM (active)
same,AC50,[2],18.6 µM (active)
same,outcome,[3],inactive
Cc1c(-c2ccc(-c3ccccc3F)cc2)nc2ccc(F)cc2c1C(=O)O,outcome,[1],inactive
same,outcome,[2],inactive
Cc1nc2ccc(C(=O)N3CCC4(CC3)CC(=O)c3c(cnn3C(C)C)C4)cc2[nH]1,outcome,[1],inactive
same,outcome,[2],inactive
Nc1ncnc2c1nc(Cl)n2[C@@H]1O[C@H](CO)[C@@H](O)[C@H]1O,AC50,[1],16.6 µM (active)
same,AC50,[4],23.5 µM (active)
same,outcome,[3],inactive
Cc1c(Cl)cccc1S(=O)(=O)Nc1nc(CCN2CCOCC2=O)cs1,outcome,[1],inactive
same,outcome,[5],inactive
same,outcome,[3],inactive
O=C(/C=C/C#Cc1cccc(NS(=O)(=O)c2ccccc2)c1)NO,AC50,[1],1.29 µM (active)
same,AC50,[5],1.82 µM (active)
same,AC50,[2],1.82 µM (active)
same,SSMD,[6],-2.13
same,cell count,[6],6610
same,plate-normalised HSF1 focus index,[6],0.874 (inactive)
COc1cccc(-c2ccc(NC(=O)C3=C(C(=O)O)CCC3)c(F)c2)c1,outcome,[1],inactive
same,outcome,[5],inactive
same,outcome,[3],inactive
Cc1cc(-c2cnn3c(NCC4CC(C)(O)C4)cc(Oc4cccnc4)nc23)ccc1C(=O)NC1CC1 (stereo not given),outcome,[1],inactive
same,AC50,[5],1.48 µM (active)
same,outcome,[3],inactive
